# Reference: the supplement of paper PMC11732987, “Enantioselective OTUD7B fragment discovery through chemoproteomics screening and high-throughput optimisation” (Communications Chemistry, 2025)
# Compound: COc1cccc(CN(C)C(=O)CCl)c1
# Test: log2 ratio of Biotin-Ahx-Ub-VS probe labelling (compound/DMSO); higher = less target engagement, active = hit call of the paper (q ≤ 0.05, log2 ratio ≤ -1)
# Conditions: compound concentration: 50uM; treatment time: 3 h
# Protocol: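 Round 2 competitive ABPP in HEK293T lysate. Compounds were tested at 50 and 200 µM for 3 h, followed by Biotin-Ahx-Ub-VS enrichment and diaPASEF LC-MS/MS. Values are the average log2 ratio (compound/DMSO) from an unpaired t-test (n=3 treated, n=26 DMSO).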
# Chain of UniProt Q5T2D3 (Q5T2D3 whole entry): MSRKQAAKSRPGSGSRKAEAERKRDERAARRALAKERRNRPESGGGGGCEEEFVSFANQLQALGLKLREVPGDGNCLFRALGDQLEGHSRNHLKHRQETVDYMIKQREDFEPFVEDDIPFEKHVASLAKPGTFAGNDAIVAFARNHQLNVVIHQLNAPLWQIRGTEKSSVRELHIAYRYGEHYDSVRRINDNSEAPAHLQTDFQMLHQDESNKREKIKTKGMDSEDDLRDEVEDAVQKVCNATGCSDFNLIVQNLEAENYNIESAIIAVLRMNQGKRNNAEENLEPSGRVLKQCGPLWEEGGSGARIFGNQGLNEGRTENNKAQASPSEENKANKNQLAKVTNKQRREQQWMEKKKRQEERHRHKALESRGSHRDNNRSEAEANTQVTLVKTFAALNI
# Chain of UniProt P62068 (P62068 whole entry): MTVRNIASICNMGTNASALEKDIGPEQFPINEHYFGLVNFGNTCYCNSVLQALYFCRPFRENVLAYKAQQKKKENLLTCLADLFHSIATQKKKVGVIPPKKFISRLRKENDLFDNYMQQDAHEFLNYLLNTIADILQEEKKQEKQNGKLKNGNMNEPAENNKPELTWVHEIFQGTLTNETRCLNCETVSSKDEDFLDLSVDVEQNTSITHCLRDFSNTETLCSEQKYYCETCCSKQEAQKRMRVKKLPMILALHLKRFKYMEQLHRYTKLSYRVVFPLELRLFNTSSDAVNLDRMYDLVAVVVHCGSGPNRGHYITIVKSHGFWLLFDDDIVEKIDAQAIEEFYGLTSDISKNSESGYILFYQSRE
# Chain of UniProt Q96FW1 (Q96FW1 whole entry): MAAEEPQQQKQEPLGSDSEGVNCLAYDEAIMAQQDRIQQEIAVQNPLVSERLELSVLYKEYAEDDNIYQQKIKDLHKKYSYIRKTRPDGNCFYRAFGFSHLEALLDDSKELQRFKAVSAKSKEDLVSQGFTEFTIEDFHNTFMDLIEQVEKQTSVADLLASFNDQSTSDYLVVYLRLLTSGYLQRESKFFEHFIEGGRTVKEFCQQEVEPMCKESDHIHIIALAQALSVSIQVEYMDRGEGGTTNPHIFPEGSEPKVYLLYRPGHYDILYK
# Chain of UniProt P40818 (P40818 whole entry): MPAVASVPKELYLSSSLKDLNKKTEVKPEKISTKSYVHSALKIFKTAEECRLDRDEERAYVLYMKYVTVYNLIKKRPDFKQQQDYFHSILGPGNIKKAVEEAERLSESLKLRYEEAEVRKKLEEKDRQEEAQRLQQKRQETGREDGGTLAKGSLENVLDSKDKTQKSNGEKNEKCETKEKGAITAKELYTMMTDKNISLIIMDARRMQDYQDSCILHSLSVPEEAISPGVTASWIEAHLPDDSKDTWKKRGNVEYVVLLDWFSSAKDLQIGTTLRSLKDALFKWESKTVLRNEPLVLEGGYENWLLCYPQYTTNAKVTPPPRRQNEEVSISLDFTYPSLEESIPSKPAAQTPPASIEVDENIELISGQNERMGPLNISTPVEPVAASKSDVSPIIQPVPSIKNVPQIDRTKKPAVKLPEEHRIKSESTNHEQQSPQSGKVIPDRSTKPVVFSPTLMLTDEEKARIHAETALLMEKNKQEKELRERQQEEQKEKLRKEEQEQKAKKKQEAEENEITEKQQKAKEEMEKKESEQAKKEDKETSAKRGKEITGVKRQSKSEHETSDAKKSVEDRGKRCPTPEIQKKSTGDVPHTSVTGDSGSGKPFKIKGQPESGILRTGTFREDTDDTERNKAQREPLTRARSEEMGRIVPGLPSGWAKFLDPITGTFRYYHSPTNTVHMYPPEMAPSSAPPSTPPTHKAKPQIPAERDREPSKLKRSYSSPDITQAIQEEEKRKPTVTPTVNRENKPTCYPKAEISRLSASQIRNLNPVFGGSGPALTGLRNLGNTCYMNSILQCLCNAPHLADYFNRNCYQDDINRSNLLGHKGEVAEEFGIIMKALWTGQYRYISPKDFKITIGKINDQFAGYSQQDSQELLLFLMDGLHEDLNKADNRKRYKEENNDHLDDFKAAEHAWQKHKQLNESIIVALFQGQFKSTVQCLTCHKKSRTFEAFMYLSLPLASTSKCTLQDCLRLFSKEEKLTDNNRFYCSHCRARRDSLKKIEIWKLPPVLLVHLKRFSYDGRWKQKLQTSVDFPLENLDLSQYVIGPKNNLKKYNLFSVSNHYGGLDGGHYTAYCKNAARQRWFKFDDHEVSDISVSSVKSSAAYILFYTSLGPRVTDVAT
# Chain of UniProt O00487 (O00487 whole entry): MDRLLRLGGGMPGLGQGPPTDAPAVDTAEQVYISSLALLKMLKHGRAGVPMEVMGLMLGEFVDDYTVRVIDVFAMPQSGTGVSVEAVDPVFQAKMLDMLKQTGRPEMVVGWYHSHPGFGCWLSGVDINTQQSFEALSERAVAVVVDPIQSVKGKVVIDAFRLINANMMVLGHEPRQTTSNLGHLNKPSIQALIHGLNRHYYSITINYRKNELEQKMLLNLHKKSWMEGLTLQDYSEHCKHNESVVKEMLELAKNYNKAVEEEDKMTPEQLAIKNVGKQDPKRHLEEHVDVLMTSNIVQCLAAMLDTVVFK
# Chain of UniProt Q9Y5K5 (Q9Y5K5 whole entry): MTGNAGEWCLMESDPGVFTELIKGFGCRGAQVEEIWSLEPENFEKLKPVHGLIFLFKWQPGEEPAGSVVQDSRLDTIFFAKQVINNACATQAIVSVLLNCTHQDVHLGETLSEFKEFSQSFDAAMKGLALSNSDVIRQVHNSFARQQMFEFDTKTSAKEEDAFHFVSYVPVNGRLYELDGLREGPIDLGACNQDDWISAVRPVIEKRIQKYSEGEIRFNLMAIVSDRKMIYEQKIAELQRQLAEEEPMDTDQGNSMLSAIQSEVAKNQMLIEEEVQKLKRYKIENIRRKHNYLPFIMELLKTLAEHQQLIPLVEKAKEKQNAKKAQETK
# Chain of UniProt Q96RU2 (Q96RU2 whole entry): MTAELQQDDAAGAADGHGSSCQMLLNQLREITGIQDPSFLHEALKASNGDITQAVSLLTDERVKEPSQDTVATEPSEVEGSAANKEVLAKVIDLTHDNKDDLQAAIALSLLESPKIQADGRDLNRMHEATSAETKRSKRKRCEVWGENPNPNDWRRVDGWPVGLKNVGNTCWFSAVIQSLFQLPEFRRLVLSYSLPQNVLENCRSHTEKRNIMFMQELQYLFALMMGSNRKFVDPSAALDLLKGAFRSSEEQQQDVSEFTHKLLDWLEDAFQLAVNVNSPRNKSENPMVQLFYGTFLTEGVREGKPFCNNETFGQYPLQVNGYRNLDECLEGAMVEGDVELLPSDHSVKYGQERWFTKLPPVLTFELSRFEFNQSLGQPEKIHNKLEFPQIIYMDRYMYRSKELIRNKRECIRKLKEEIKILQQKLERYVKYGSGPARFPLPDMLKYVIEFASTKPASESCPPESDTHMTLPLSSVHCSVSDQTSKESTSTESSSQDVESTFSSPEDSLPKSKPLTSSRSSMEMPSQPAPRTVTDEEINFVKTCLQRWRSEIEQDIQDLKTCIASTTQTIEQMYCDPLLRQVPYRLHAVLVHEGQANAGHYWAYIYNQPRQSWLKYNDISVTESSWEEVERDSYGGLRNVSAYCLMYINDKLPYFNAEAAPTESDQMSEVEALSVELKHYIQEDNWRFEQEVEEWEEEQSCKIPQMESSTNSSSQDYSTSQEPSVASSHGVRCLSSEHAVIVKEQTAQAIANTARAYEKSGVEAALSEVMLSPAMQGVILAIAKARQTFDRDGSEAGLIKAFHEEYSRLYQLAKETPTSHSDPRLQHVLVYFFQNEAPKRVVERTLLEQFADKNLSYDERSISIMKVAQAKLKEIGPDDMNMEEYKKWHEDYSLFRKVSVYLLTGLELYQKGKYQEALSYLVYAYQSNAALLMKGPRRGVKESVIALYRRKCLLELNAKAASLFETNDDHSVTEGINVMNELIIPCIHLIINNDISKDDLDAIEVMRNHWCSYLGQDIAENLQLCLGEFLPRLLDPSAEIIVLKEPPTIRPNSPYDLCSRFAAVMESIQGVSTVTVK
# Chain of UniProt Q14694 (Q14694 whole entry): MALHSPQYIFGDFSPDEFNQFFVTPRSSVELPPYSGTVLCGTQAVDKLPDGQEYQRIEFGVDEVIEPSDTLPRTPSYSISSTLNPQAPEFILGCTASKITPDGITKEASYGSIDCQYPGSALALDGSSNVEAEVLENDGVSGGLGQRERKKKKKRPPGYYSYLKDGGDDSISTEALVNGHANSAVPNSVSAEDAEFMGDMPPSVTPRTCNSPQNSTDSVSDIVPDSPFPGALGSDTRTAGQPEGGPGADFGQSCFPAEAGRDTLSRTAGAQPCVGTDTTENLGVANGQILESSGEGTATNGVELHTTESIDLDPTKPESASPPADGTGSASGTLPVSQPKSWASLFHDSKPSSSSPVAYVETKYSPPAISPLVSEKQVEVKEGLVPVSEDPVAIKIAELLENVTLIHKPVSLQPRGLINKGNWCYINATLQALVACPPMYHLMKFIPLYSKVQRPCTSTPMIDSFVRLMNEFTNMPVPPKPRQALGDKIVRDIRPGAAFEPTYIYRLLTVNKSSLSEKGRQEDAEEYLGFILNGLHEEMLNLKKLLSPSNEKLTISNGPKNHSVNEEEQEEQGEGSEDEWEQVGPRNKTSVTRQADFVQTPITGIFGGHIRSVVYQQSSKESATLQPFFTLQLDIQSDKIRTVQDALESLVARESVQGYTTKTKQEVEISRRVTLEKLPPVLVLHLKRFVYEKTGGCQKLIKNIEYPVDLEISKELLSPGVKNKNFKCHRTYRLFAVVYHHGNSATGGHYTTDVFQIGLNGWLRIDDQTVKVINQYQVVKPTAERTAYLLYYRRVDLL
# Chain of UniProt P51665 (P51665 whole entry): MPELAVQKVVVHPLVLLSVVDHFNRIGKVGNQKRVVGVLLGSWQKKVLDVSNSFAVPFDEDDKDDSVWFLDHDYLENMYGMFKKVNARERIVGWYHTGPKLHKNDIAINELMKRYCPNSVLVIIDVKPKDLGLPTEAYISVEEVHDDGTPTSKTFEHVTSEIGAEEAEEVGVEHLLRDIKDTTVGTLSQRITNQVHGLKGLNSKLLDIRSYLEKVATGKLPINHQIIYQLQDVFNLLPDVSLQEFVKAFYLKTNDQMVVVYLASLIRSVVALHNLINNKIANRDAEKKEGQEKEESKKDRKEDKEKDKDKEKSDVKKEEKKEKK
row,Target,log2 ratio of Biotin-Ahx-Ub-VS probe labelling
1,UCHL1 (UniProt P09936),-0.0521 (inactive)
2,USP46 (UniProt P62068),-0.277 (inactive)
3,UCHL5 (UniProt Q9Y5K5),-0.115 (inactive)
4,ALG13 (UniProt Q9NP73),0.312 (inactive)
5,UniProt Q8TE49,-0.097 (inactive)
6,PRPF8 (UniProt Q6P2Q9),0.0579 (inactive)
7,UniProt Q9P2H5,-0.267 (inactive)
8,USP39 (UniProt Q53GS9),-0.0648 (inactive)
9,FAM105A (UniProt Q9NUU6),-0.133 (inactive)
10,USP8 (UniProt P40818),-0.108 (inactive)
11,USP10 (UniProt Q14694),-0.177 (inactive)
12,EIF3F (UniProt O00303),-0.14 (inactive)
13,UniProt Q5T2D3,-0.199 (inactive)
14,UniProt P51784,0.0601 (inactive)
15,USP7 (UniProt Q93009),-0.4 (inactive)
16,PSMD7 (UniProt P51665),0.132 (inactive)
17,UniProt O00487,-0.186 (inactive)
18,USP28 (UniProt Q96RU2),-0.0726 (inactive)
19,EIF3H (UniProt O15372),-0.183 (inactive)
20,OTUB1 (UniProt Q96FW1),-0.0418 (inactive)

# Same assay, conditions: compound concentration: 200uM; treatment time: 3 h
row,Target,log2 ratio of Biotin-Ahx-Ub-VS probe labelling
1,UCHL1 (UniProt P09936),0.0224 (inactive)
2,USP46 (UniProt P62068),-0.261 (inactive)
3,UCHL5 (UniProt Q9Y5K5),-0.295 (inactive)
4,ALG13 (UniProt Q9NP73),0.0712 (inactive)
5,UniProt Q8TE49,-0.652 (inactive)
6,PRPF8 (UniProt Q6P2Q9),0.0324 (inactive)
7,UniProt Q9P2H5,-0.143 (inactive)
8,USP39 (UniProt Q53GS9),-0.162 (inactive)
9,FAM105A (UniProt Q9NUU6),0.096 (inactive)
10,USP8 (UniProt P40818),-0.0766 (inactive)
11,USP10 (UniProt Q14694),0.037 (inactive)
12,EIF3F (UniProt O00303),-0.0452 (inactive)
13,UniProt Q5T2D3,0.0147 (inactive)
14,UniProt P51784,-0.0791 (inactive)
15,USP7 (UniProt Q93009),-1.53 (active)
16,PSMD7 (UniProt P51665),-0.458 (inactive)
17,UniProt O00487,-0.459 (inactive)
18,USP28 (UniProt Q96RU2),-0.646 (inactive)
19,EIF3H (UniProt O15372),0.043 (inactive)
20,OTUB1 (UniProt Q96FW1),0.0222 (inactive)
